# Assay results published in PubChem BioAssay (NCATS).
# Records with an inconclusive call do not appear. Activity calls are given as the source filed them. Calls follow the shape of the dose curve; as a rule, active = well fitted inhibition curve with a large enough effect; inconclusive = small, poorly fitted or top-dose-only effect; inactive = flat fitted curve, though single readings scatter.
# Target: Luciferin 4-monooxygenase (Photinus pyralis) (UniProt P08659)
# Experiment: Biochemical firefly luciferase enzyme assay for NPC (AID 624030); also: nearly all actives have a fitted effect of over 70% in size;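 as to activity change, negative = inhibition: purified P. pyralis luciferase at 10 nM with luciferin and ATP substrate; 0% = DMSO and -100% = full luciferase inhibition by PTC124 control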
# Conditions: purified P. pyralis luciferase, luminescence, 5 min; series mostly up to 58.6 µM; activity change, negative = inhibition: at the top concentration
# Method in brief: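 Purified P. pyralis luciferase at 10 nM in 50 mM Tris Acetate (final), luminescence read within 5 minutes of enzyme addition to compounds. Activity normalised to PTC124 versus DMSO; concentration-response curves classed by r2, magnitude and activity.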
# Potency is read from the fitted curve at half-maximal effect.
# Luciferin 4-monooxygenase (Photinus pyralis), sequence (P08659 whole entry, looked up): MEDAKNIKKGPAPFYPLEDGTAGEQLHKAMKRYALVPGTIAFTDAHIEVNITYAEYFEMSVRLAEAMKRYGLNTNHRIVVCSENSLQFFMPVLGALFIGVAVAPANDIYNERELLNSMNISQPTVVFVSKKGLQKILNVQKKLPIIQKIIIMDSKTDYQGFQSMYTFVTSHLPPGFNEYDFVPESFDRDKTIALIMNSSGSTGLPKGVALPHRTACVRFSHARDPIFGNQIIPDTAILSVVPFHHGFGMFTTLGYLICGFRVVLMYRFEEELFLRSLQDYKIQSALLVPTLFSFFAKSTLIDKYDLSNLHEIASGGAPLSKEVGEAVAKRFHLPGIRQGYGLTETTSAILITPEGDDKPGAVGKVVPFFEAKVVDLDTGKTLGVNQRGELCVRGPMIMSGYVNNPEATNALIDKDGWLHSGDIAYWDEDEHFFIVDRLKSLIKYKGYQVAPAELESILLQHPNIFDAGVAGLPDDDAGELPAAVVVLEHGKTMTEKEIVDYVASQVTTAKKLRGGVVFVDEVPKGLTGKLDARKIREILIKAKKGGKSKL
SMILES,Potency,"activity change, negative = inhibition"
O=c1c(-c2ccc(O)cc2)coc2cc(O)cc(O)c12,9.07 µM (active),–
CC(C)C(=O)Nc1ccc([N+](=O)[O-])c(C(F)(F)F)c1,–,-5.01% (inactive)
O=C(c1ccc(OCCN2CCCCC2)cc1)c1c(-c2ccc(O)cc2)sc2cc(O)ccc12,–,9.66% (inactive)
Cn1c(=O)c2[nH]cnc2n(C)c1=O,–,-0.755% (inactive)
NS(=O)(=O)c1cc2c(cc1Cl)NCNS2(=O)=O,–,0.651% (inactive)
COc1ccc2[nH]cc(CCNC(C)=O)c2c1,–,-4.56% (inactive)
CC(=O)OCC(CCn1cnc2cnc(N)nc21)COC(C)=O,–,0.168% (inactive)
NCCS(=O)(=O)O,–,-0.634% (inactive)
Cn1c(=O)c2c(ncn2C)n(C)c1=O,–,1.11% (inactive)
Clc1ccc(C(c2ccccc2Cl)C(Cl)Cl)cc1 (stereo not given),–,-1.08% (inactive)
Cc1ccc(-c2cc(C(F)(F)F)nn2-c2ccc(S(N)(=O)=O)cc2)cc1,–,4.61% (inactive)
Nc1ccn([C@H]2CC[C@@H](CO)O2)c(=O)n1,–,0.0198% (inactive)
Nc1c2c(nc3ccccc13)CCCC2,–,1.04% (inactive)
Cc1cn([C@H]2C=C[C@@H](CO)O2)c(=O)[nH]c1=O,–,1.72% (inactive)
CC(COc1ccccc1)N(CCCl)Cc1ccccc1 (stereo not given),–,2.48% (inactive)
C[C@](N)(Cc1ccc(O)c(O)c1)C(=O)O,–,-16% (inactive)
CCOC(=O)C(C)(C)Oc1ccc(Cl)cc1,–,2.59% (inactive)
CC(C)(Oc1ccc(C2CC2(Cl)Cl)cc1)C(=O)O (stereo not given),–,0.436% (inactive)
O=C(CCCN1CCC(O)(c2ccc(Cl)cc2)CC1)c1ccc(F)cc1,–,5.33% (inactive)
Cc1cn([C@H]2C[C@H](N=[N+]=[N-])[C@@H](CO)O2)c(=O)[nH]c1=O,–,0.182% (inactive)
CC(C)Cc1ccc(C(C)C(=O)O)cc1 (stereo not given),–,2.35% (inactive)
Cc1ccc(C(=O)Nc2ccc(S(=O)(=O)O)c3cc(S(=O)(=O)O)cc(S(=O)(=O)O)c23)cc1NC(=O)c1cccc(NC(=O)Nc2cccc(C(=O)Nc3cc(C(=O)Nc4ccc(S(=O)(=O)O)c5cc(S(=O)(=O)O)cc(S(=O)(=O)O)c45)ccc3C)c2)c1,11.4 µM (active),–
CC(C)NCC(O)c1ccc(O)c(O)c1 (stereo not given),–,-0.994% (inactive)
CN(Cc1cnc2nc(N)nc(N)c2n1)c1ccc(C(=O)N[C@@H](CCC(=O)O)C(=O)O)cc1,–,-3.39% (inactive)
CS(=O)(=O)Nc1ccc([N+](=O)[O-])cc1Oc1ccccc1,–,-0.404% [at 24.9 µM] (inactive)
Cn1cnc2c1c(=O)[nH]c(=O)n2C,–,0.892% (inactive)
CC1(CN2CCC(n3c(=O)[nH]c4ccccc43)CC2)OCc2ccccc2-n2cccc21 (stereo not given),–,-0.322% (inactive)
O=C(Nc1ccc([N+](=O)[O-])cc1Cl)c1cc(Cl)ccc1O,0.114 µM (active),–
CCC1(c2ccccc2)C(=O)NCNC1=O,–,5.83% (inactive)
O=c1[nH]cc(F)c(=O)[nH]1,–,-3.11% (inactive)
